Compound activity from PubChem BioAssay.
Only some compounds are listed: those with a hit (about 3.9% of all), similar ones and a draw of the others.
BoNT-F LC inh: BoNT/F light chain protease inhibitors, primary screen, biochemical, flow cytometry, MLPCN library; 0.22% of 360,000 active; inhibition, % at 10 µM; Botulinum neurotoxin type F light chain protease (Clostridium botulinum); Multiplex microsphere protease cleavage assay; AID 588497, 2011; in the data active means inhibition above about 35%, passing the limit was not always enough; inconclusive means no clear call, values can overlap the other calls; further: plate controls were buffer without enzyme for full effect and enzyme alone for no effect
Anthrax LF prot: Bacillus anthracis LF protease inhibitors, primary screen, biochemical, multiplex microsphere, MLPCN library; Lethal factor (Bacillus anthracis), P15917; multiplex microsphere protease cleavage assay; inhibition, % at 10 µM; 0.12% of 360,000 active; AID 588501, 2011; further: plate controls were buffer without enzyme for full effect and enzyme alone for no effect
CCHF vOTU inh: CCHFV vOTU protease inhibitors, primary screen, biochemical, Pep-AMC substrate, fluorescence | AID 651958, 2012 | 0.55% of 370,000 active | Crimean-Congo hemorrhagic fever virus L polyprotein viral ovarian tumor (vOTU) protease … | inhibition, % at 11.5 µM; in the data active means inhibition above about 30%; further: 0% = vehicle wells with enzyme and 100% = no enzyme wells
Bead autofluor: compound fluorescence in toxin protease inhibitor counterscreen; 3.1% of 360,000 active; compound autofluorescence counterscreen, microsphere flow cytometry; stronger effect = higher value; fluorescence intensity (test concentration not listed); in the data active means fluorescence intensity above about 16000; inconclusive means no clear call, values can overlap the other calls
SARS 3CLpro inh: SARS-CoV 3CLpro protease inhibitors, primary screen, biochemical, quenched FRET. Replicase polyprotein 1ab (Severe acute respiratory syndrome coronavirus), P0C6X7. 0.14% of 290,000 active. AID 1706, 2009. recombinant SARS-CoV 3CLpro, quenched FRET peptide cleavage. inhibition, % at 6 µM; in the data active means inhibition above about 12%
BoNT-A LC inh2: BoNT/A light chain protease inhibitors, primary screen, biochemical, flow cytometry, MLPCN library. Botulinum neurotoxin type A light chain protease (Clostridium botulinum A str. ATCC 3502). multiplex microsphere protease substrate cleavage. inhibition, % at 10 µM. 0.17% of 360,000 active. AID 588499, 2011; further: plate controls were buffer without enzyme for full effect and enzyme alone for no effect
Numbers without * were called inactive; ? = inconclusive; · = not tested or not shown. Unless noted, no stated cut-off is given here; in the data, active means inhibition above about 30%; inconclusive means no clear call, values can overlap the other calls; inactive means below that.

SMILES	BoNT-F LC inh	Anthrax LF prot	CCHF vOTU inh	Bead autofluor	SARS 3CLpro inh	BoNT-A LC inh2
Cc1ccc(C(=O)COC(=O)CNC(=O)c2ccccc2)s1	7	-5	3	2804	·	0
COc1ccccc1N1CCN(C(=O)C(Cc2ccccc2)NC(=O)C2CCCCC2)CC1 (stereo not given)	-6	-2	-4	25307*	3	-4
Nc1cc(=O)nc(SCC(=O)N(C2CCCCC2)C2CCCCC2)n1-c1ccccc1	-3	1	-11	16646*	1	?
CCOC(=O)C(C(C)C)C(N)Cc1ccc(F)cc1 (stereo not given)	-17	-2	2	2154	-1	-3
CC(=O)c1ccc(N2CCN(C(=O)CNS(=O)(=O)c3ccc4c(c3)OCCCO4)CC2)c(F)c1	13	-9	1	4642	·	-1
Cc1cc(C)n(C(=O)c2ccc(Cn3nc(C)c(Br)c3C)o2)n1	-4	-2	4	23364*	5	0
Cc1cc(C(=O)COC(=O)C2=NNC(=O)CC2)c(C)n1-c1ccccc1	2	-9	-8	19448*	1	1
O=C1c2ccccc2C(=O)N1CCCCN(C(=O)c1cccc([N+](=O)[O-])c1)c1ccc(Cl)cc1	-6	0	13	20654*	2	-3
CN1C(=O)C(O)(CC(=O)c2cccnc2)c2ccccc21 (stereo not given)	-5	-3	-1	23918*	6	-3
CCOC(=O)C[n+]1c(C)csc1C	2	-3	0	8387	7	0
CCOC(=O)c1cc(NC(=O)C2CCCO2)cc(C(=O)OCC)c1 (stereo not given)	8	-8	12	16398*	-5	8
Cc1ccccc1OC1C(=O)N(Cc2ccc3c(c2)OCO3)C1c1sccc1C (stereo not given)	4	-3	-7	22460*	-4	?
COc1cc(C2C(C#N)=C(N)OC3=C2C(=O)CC(C)(C)C3)cc2c1OCO2 (stereo not given)	-3	-6	-11	4266	·	0
CCOc1ccc(NC(=O)CSc2nnc(CCNC(=O)c3ccc(OC)cc3)n2C)cc1	0	2	·	16470*	-2	?
Cc1ccc(-n2c(SCC(=O)Nc3ccc(OCc4ccccc4)cc3)nnc2-c2ccco2)cc1	·	·	9	·	·	·
O=C(OCc1ccccc1)c1cccc(-c2nnc(-c3ccccc3)o2)c1	-3	-1	-11	23216*	3	?
Cc1ccc(C(=O)Nc2ccc3c(c2)nc2n3CCSC2)cc1	4	5	0	23988*	-2	2
C=CCn1c(COc2ccccc2-c2ccccc2)nnc1SCC(=O)NC(=O)NCc1ccco1	-6	-2	-1	21241*	4	-4
CC(C)C(O)P(=O)(OCc1ccccc1)c1ccc(N(C)C)cc1 (stereo not given)	-3	-4	-2	20468*	-2	-2
Cc1ccc(Nc2c([N+](=O)[O-])ccc3nonc23)c(C)c1	?	-10	9	4051	3	2
CCn1c(SCC(=O)NCCc2ccc(Cl)cc2)nnc1-c1cccs1	-24	-3	9	4913	0	-2
O=C(NCCc1ccccc1)c1ccc(-n2cnnn2)cc1	-5	-2	4	16633*	1	?
COc1cc(CC(=O)NCc2ccco2)cc(OC)c1OC	11	0	-10	4481	2	0
CCc1ccc(N2C(=O)/C(=C/c3cccs3)N(CC(=O)OC)C2=S)cc1	3	-1	-2	23041*	9	?
Cc1ocnc1C(=O)Nc1ccc(Cl)cc1	-4	-6	-5	20071*	0	-2
SMILES	BoNT-F LC inh	Anthrax LF prot	CCHF vOTU inh	Bead autofluor	SARS 3CLpro inh	BoNT-A LC inh2
O=C(O)c1ccc(F)c(S(=O)(=O)Nc2ccccc2Cl)c1	0	0	1	23288*	0	0
Cc1ccccc1-n1cnc2cc(NCc3cccs3)ccc21	-8	-3	12	23047*	-1	?
Cc1cc(C)cc(NC(=O)CSc2nnc(-c3ccncc3)o2)c1	3	2	9	5448	·	3
CC(=O)c1cccc(NC(=O)COC(=O)c2n[nH]c3ccccc23)c1	1	-3	-12	3562	0	-1
Cc1cc(C)n2nc(CNS(=O)(=O)c3ccc(CC(C)C)cc3)nc2n1	-7	8	-4	5432	-3	1
CCOc1ccc(OCCNC2CCCC2)cc1	-6	-3	0	22478*	6	?
O=C(NCc1cccs1)c1cc(-c2ccccc2)on1	-12	-3	-13	6656	1	-1
Cc1ccc(S(=O)(=O)Nc2ccc(OCC(=O)N3CCOCC3)cc2)c(C)c1NS(C)(=O)=O	12	-1	10	3850	-5	-1
CCOc1ccc(OCC(=O)OCn2c(SC)nnc(C)c2=O)cc1	-5	-2	-8	1982	3	-1
N#Cc1cc(Sc2ccccn2)c([N+](=O)[O-])cc1C#N	-5	0	-11	4352	-18	4
COc1ccc(C2=NOC(C(=O)N3CCOCC3)C2)cc1OC (stereo not given)	-5	0	-8	23787*	5	-5
COc1ccc(CN(C)S(=O)(=O)c2nnc(NC(=O)c3cccc(F)c3)s2)cc1OC	-4	-2	6	4772	2	-3
COc1cccc(N(CC(=O)NC(C)(C)C)C(=O)C2CSC(=O)C2)c1 (stereo not given)	0	-1	-8	20419*	2	1
CC(=O)N(C(C)=O)c1c(N2CCOCC2)c2ccccc2oc1=O	6	-4	-7	21404*	0	4
Cc1ccc(-c2cc(C)nc3ncnn23)cc1	-4	-6	2	5859	-2	1
COc1cccc(C(=O)Nc2cccc(NC(C)=O)c2)c1	-4	-2	20	11178	-1	0
CC[C@@H]1C=C(C(=O)O)[C@H](c2ccc(C)cc2)N1S(=O)(=O)c1ccc(C)cc1	-4	2	-1	2909	·	0
Cc1ccc(N(C)c2nc(N)nc(N)c2N=O)cc1	·	·	61*	·	·	·
CCN1CNC(=S)N(c2cccc(C)c2C)C1	-3	-2	-6	20115*	-3	?
COc1ccc(C(=O)OCC(=O)Nc2ccc(F)cc2F)cc1OC	-6	-1	0	3602	-5	-1
Cn1c(=O)oc2cc(S(=O)(=O)NCCC(=O)NC3CCCc4ccccc43)ccc21 (stereo not given)	-2	-3	-4	20326*	-1	-1
